Hits are enriched below; roughly 1.8% of the tested compounds scored in any of these assays.
LGR2 antag: inhibitors of bursicon-induced LGR2 CRE-luciferase signal, primary screen, cell-based, HEK293, CRE-luciferase reporter, bursicon stimulation. bursicon-stimulated, 4 h. actives 0.35% (n = 380,000). inhibition, % at 9.99 µM;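 active = drop in luminescence signal, shown as inhibition above about 50% in the replicate tests, limit read from the data, passing the limit was not always enough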;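 note: agonist challenge used bursicon conditioned medium at about half maximal strength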
CFTR F508del cor: F508del CFTR correction, initial screen, CFBE line, single point; CFBE cells, YFP halide quenching; stimulated with forskolin plus potentiator P3; % fluorescence drop versus neutral controls; activity (quench increase), % at 7.58 µM; actives 0.36% (n = 350,000);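 active = mean added fluorescence quench of at least 8% versus neutral control, with both replicates also reaching 8%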;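 note: cells transiently co-express mutant CFTR-F508del with the halide-sensitive YFP; corrector assay measuring rescue of mutant channel to the surface after 24 h compound exposure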
PAX8 reporter: inhibitors of PAX8-driven TPO luciferase reporter, primary screen, RMG-I cells, single concentration; SteadyGlo, 24 h; inhibition, % at 12.6 µM; actives 1.2% (n = 360,000); AID 652154, 2013;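 active = mean replicate inhibition at least 60% with every replicate also reaching 60%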;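 note: luciferase light reporting Pax8 driven TPO promoter activity; plate controls were median of neutral control wells for no effect and mitoxantrone controls for full effect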
EWS-Fli inh: EWS/Fli-driven NR0B1 reporter inhibitors, primary screen, A673 cells, NR0B1 luciferase, luminescence, MLPCN library; inhibition, % at 12.6 µM; actives 0.67% (n = 350,000); viability-normalised;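 active = mean inhibition of at least 50% after viability correction, with every replicate also passing that limit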;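 note: firefly luciferase signal divided by Alamar Blue viability fluorescence both relative to DMSO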
* marks the source's active call; other numbers are inactive results; ? = inconclusive; . = not tested or not shown.

SMILES	LGR2 antag	CFTR F508del cor	PAX8 reporter	EWS-Fli inh
Cc1csc2sc(-c3ccnc(SCC(=O)NCc4ccccc4)n3)c(C)c12	-14	16*	30	55*
COc1ccc(-c2ccc3c(c2)[C@@H]2[C@@H](CCN2C(=O)C2CCCCC2)[C@H](CO)N3C)cc1	15	0	93*	13
CCCCCOc1ccc(NC(=O)C(=O)NCCCn2ccnc2)cc1	.	.	77*	.
c1cncc(-c2noc(-c3ccc4ccccc4c3)n2)c1	.	2	-127	4
C[C@@H]1CN([C@@H](C)CO)S(=O)(=O)c2ccc(-c3ccccc3)cc2O[C@H]1CN(C)Cc1cccnc1	0	-1	?	67*
COc1ccc(-c2cc(-c3nc4ccccn4c3NCc3ccccc3)ccc2OC)cc1	100*	3	102*	76*
CN(C)c1ccc(-c2nc3cc(N)ccc3o2)cc1	?	1	33	65*
C[C@H](CO)N1C[C@H](C)[C@H](CN(C)C(=O)NC2CCCCC2)Oc2ncc(-c3cc4ccccc4o3)cc2C1=O	-11	8.7*	11	3
COc1cccc(Nc2nc(-c3sc(NC(=O)c4ccccc4)nc3C)cs2)c1	-36	9.1*	2	-3
CN(C)CCNC(=O)c1coc(=O)c(Br)c1	7	.	.	.
CCCNS(=O)(=O)c1cccc(C(=O)NNC(=O)c2cc(C)oc2C)c1	8	1	4	2
COc1ccccc1-c1ccc2c(c1)[C@H]1[C@H](CCN1S(=O)(=O)c1ccccc1OC)[C@@H](CO)N2	4	3	65*	4
CNC(=O)c1nnsc1S(=O)(=O)c1ccc(Cl)cc1	103*	-6	107*	58*
Cc1ccc(S(=O)(=O)NC(=O)C2(C)CCN2C(=O)Cc2ccc(C(C)(C)C)cc2)nc1 (configuration not stated)	13	3	-8	6
Nc1nc2c(nnn2C2CC(O)C(CO)O2)c(=O)[nH]1 (configuration not stated)	-9	2	83*	-13
CCCNC(=O)N1C[C@@H]2[C@H](c3ccccc31)[C@H](CO)N2Cc1ccc(OC)cc1	4	8.2*	-8	7
COc1cccc(S(=O)(=O)Nc2ccc3c(c2)[C@H]2C[C@H](CC(=O)NCc4ccccc4F)O[C@H](CO)[C@H]2O3)c1	-4	1	97*	-11
C=CCN1C(=O)[C@]2(O[C@H](CCO)[C@@H]([Si](C)(C)c3ccc(OC)cc3)[C@@H]2C)c2cc(NC(=O)[C@H](C)O)ccc21	.	-1	-5	5
O=C(C[C@@H]1CC[C@H]2[C@@H](COC[C@H](O)CN2S(=O)(=O)c2ccccc2)O1)Nc1ccc(-c2ccccc2)cc1	13	1	33	1
C[C@@H]1CN([C@@H](C)CO)C(=O)CCCn2nncc2CO[C@@H]1CN(C)S(=O)(=O)c1ccc2c(c1)OCCCO2	3	0	3	1
COc1ccc(NC(=O)N(C)C[C@H]2OCCCC[C@@H](C)Oc3ccc(NC(=O)NC4CCCCC4)cc3C(=O)N([C@H](C)CO)C[C@@H]2C)cc1	-3	0	-1	-7
COc1ccc(NC(=O)C[C@H]2C(=O)N(c3ccc(OC)cc3)C[C@@H]2C)cc1	12	-3	101*	0
O=C(Nc1ccc(F)cc1)N1CC(=O)N2[C@H](C1)[C@H](c1ccc(C#Cc3ccc(F)cc3)cc1)[C@@H]2CO	22	2	68*	-5
CC(=O)c1ccc(-c2cnc3c(NC=O)cc(-c4ccccc4Oc4ccccc4)cn23)cc1	-3	2	84*	33
C[C@@H]1CN([C@H](C)CO)S(=O)(=O)c2ccc(C#CC(C)(C)O)cc2O[C@@H]1CN(C)Cc1ccc(-c2ccccc2)cc1	29	0	.	27
SMILES	LGR2 antag	CFTR F508del cor	PAX8 reporter	EWS-Fli inh
COC(=O)C1Cc2c([nH]c3ccccc23)C2CCC(=O)N12 (configuration not stated)	-5	-2	7	9
O=c1cc(-c2ccccc2)oc2ccc(Br)cc12	6	5	-194	-6
C[C@H]1CN([C@@H](C)CO)C(=O)c2cc(NC(=O)Nc3ccccc3)ccc2O[C@@H]1CN(C)C(=O)Nc1cccc2ccccc12	4	1	.	11
Cc1cccn2cc(-c3cc4ccccc4oc3=O)nc12	-36	-1	-92	5
CC(C)NC(=O)Nc1ccc2c(c1)C(=O)N([C@H](C)CO)C[C@@H](C)[C@@H](CN(C)Cc1ccc(Cl)c(Cl)c1)OCCCC[C@H](C)O2	19	2	53	-1
CC(=O)CC1c2ccccc2C=C(c2ccsc2)N1c1ccc(-c2cccs2)cc1 (configuration not stated)	13	1	75*	17
C[C@@H]1CN([C@H](C)CO)C(=O)c2cc(C#CCc3ccccc3)cnc2O[C@@H]1CN(C)C(=O)C1CCC1	3	-1	-6	3
CCCS(=O)(=O)N1CCCC(C(=O)Oc2ccc(Cl)cc2)C1 (configuration not stated)	11	1	6	15
COC(=O)c1[nH]c2c(c1C)C(=O)CC(c1ccc(OC)cc1)C2 (configuration not stated)	-13	-1	-10	8
CC(=O)Nc1ccc(S(=O)(=O)N2CCCC2)cc1	-12	-1	3	-5
COc1ccc(S(=O)(=O)N2c3ccccc3OCC2c2ccccc2)cc1 (configuration not stated)	.	.	0	.
N#Cc1ccc(-c2ccc3c(c2)[C@@H]2[C@@H](CCN2C(=O)C2CCC2)[C@@H](CO)N3)cc1	-11	1	.	2
COc1ccc(-c2ccc3c(c2)O[C@@H](CN(C)C(=O)Nc2ccccc2F)[C@H](C)CN([C@H](C)CO)S3(=O)=O)cc1	3	-1	.	22
Cc1cccc2c(N=Nc3ccc(S(=O)(=O)Nc4ccc(Cl)cc4)cc3[N+](=O)[O-])c(O)[nH]c12	-8	9.7*	3	-4
Nc1ncccc1OCc1cccc(C(F)(F)F)c1	-15	-1	-4	-6
Cc1ccc(S(=O)(=O)c2ccc([N+](=O)[O-])cn2)cc1	65*	-6	111*	61*
Cc1cc(Br)cn2c(Cc3ccccc3)c(-c3ccc(F)cc3)nc12	22	0	1	-2
CCOc1cc(OCC)c(C(C)=O)cc1OCC	2	8.4*	.	0

Screening data: PubChem BioAssay, Broad Institute
